Measured values as given in PubChem BioAssay.
For some of these results: Results with a measured potency or affinity are listed apart. Activity calls are given as the source filed them. Unless noted, no rule for the calls is given here.

Tests used:
[1] = antimalarial activity against Dd2 strain (AID 2302;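 active = growth inhibition above 50% at the single 2 µM test dose, taken to imply half-maximal potency below 2 µM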;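 also: 0% = DMSO untreated growth and 100% = chloroquine plus artemisinin killed control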); details: P. falciparum Dd2 in RBCs, LDH growth readout, 72 h; at 2 µM; stronger effect = higher value
[2] = human hepatoma cell viability loss – ATP luminescence, cytotoxicity control for P. falciparum antimalarial project, primary screen (AID 2303;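 active = inhibition above 50%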;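 also: 0% = DMSO wells and 100% = digitonin-killed cells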); details: HepG2 viability, 24-48 h, at 10 µM, stronger effect = higher value
[3] = target: L-lactate dehydrogenase (Plasmodium falciparum (isolate CDC / Honduras)) (UniProt Q27743); assay: PfLDH activity inhibition – cell lysate, 3D7 strain, counter-screen for P. falciparum growth inhibition project (AID 2304);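 also: 0% = vehicle and 100% = reference inhibitor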; details: P. falciparum 3D7 crude extract, LDH APAD/NBT absorbance; at 2 µM; stronger effect = higher value
[4] = inhibition of 3D7 malaria parasite growth – strain 3D7 (AID 2306);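 also: 0% = DMSO wells and 100% = chloroquine plus artemisinin control wells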; details: P. falciparum 3D7 erythrocytic growth, LDH absorbance, 72 h; at 2 µM; stronger effect = higher value
[5] = target: Calcium-dependent protein kinase 1 (Plasmodium falciparum (isolate 3D7)) (UniProt P62344); assay: PfCDPK1 kinase inhibitors, biochemical, TCAMS library (AID 1159585; cut-off not given, nearly all actives have IC50 up to about 0.98 µM;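 also: inhibitors leave more ATP so luminescence rises with inhibition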); details: recombinant PfCDPK1, Kinase-Glo ATP depletion luminescence
[6] = target: Plasmodium falciparum protein kinase 6 (PK6, PF3D7_1337100) (UniProt Q8IDW1); assay: PfPK6 kinase inhibitors, biochemical, TCAMS library (AID 1159586); details: recombinant PfPK6, Kinase-Glo ATP depletion luminescence
[7] = target: Protein kinase 7 (PK7), Plasmodium falciparum 3D7 (PF3D7_0213400) (UniProt Q7YTF7); assay: inhibition of Plasmodium PK7 catalytic activity – biochemical, TCAMS antimalarial set, Kinase-Glo luminescence (AID 1159587); details: recombinant PfPK7, Kinase-Glo ATP depletion luminescence
[8] = target: Calcium-dependent protein kinase 4 (Plasmodium falciparum (isolate 3D7)) (UniProt Q8IBS5); assay: PfCDPK4 kinase inhibitors, biochemical, TCAMS library (AID 1159588; cut-off not given, nearly all actives have IC50 up to about 0.91 µM); details: recombinant PfCDPK4, Kinase-Glo ATP depletion luminescence
Sequence of Calcium-dependent protein kinase 4 (Plasmodium falciparum (isolate 3D7)) (Q8IBS5 whole entry, looked up): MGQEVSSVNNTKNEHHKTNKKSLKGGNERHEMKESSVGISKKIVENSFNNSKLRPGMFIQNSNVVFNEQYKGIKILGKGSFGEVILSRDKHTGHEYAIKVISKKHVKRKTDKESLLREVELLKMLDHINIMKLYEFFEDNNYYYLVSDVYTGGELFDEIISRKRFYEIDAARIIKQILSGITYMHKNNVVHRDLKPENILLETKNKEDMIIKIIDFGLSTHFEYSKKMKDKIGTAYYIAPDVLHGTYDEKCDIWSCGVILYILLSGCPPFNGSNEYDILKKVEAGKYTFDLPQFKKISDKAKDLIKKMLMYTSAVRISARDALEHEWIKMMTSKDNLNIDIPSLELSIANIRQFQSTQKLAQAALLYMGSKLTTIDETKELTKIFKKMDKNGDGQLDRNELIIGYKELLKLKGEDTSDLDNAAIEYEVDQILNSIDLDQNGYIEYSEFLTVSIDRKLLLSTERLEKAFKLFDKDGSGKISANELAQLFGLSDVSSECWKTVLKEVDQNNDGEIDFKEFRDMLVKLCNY

Sequence of Protein kinase 7 (PK7), Plasmodium falciparum 3D7 (PF3D7_0213400) (Q7YTF7 1-343): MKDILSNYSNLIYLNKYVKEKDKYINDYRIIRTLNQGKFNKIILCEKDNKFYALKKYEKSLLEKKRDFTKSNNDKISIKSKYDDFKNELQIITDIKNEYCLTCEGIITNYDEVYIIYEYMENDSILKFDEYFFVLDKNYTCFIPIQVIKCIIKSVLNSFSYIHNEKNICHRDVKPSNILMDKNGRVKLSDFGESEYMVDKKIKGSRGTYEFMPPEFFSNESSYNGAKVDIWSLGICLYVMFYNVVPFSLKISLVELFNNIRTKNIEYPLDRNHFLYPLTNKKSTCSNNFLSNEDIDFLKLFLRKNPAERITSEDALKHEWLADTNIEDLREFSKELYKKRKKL
Sequence of Calcium-dependent protein kinase 1 (Plasmodium falciparum (isolate 3D7)) (P62344 whole entry, looked up): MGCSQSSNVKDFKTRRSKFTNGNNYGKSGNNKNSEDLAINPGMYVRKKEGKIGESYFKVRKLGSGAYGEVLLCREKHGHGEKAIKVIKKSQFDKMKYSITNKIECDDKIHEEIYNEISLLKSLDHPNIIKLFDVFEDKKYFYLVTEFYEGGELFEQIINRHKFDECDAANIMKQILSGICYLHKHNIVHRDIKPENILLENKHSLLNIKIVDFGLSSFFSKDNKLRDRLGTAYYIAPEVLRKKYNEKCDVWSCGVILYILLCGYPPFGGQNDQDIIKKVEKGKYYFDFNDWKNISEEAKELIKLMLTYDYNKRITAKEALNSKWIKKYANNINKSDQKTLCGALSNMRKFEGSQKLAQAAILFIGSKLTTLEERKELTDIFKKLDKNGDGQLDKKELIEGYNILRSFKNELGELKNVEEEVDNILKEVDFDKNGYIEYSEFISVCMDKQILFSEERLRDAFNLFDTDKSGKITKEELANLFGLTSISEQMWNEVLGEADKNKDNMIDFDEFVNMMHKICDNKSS
Sequence of L-lactate dehydrogenase (Plasmodium falciparum (isolate CDC / Honduras)) (Q27743 whole entry, looked up): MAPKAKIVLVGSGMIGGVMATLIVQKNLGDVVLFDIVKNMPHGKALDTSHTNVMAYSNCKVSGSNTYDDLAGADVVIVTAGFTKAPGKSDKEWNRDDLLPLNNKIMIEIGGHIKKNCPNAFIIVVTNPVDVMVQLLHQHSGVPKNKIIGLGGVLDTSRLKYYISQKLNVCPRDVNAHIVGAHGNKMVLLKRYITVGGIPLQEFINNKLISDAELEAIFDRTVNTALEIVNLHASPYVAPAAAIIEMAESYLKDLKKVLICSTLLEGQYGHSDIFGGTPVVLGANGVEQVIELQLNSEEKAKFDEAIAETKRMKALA
Sequence of Plasmodium falciparum protein kinase 6 (PK6, PF3D7_1337100) (Q8IDW1 1-305): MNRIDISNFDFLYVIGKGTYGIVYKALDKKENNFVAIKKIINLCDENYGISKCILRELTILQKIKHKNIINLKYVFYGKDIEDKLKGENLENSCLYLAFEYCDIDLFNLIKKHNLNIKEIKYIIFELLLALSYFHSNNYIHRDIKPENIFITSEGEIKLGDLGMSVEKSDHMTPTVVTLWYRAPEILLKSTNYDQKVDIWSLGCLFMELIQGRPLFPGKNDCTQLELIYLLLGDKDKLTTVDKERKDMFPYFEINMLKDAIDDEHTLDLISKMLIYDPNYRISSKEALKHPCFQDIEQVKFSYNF

Cc1ccccc1C1CCN(C2CCC(NC(=O)/C=C/c3c[nH]c4ccccc34)CC2)CC1 (centres undefined)
inactive: inhibition [2] 30% | inhibition [3] 2% | outcome [5] | outcome [6] | outcome [7] | outcome [8]
active: growth inhibition [1] 51% | growth inhibition [4] 100%

CCCNCc1ccc(-c2ccc(CN(CCOC)C(=O)CCc3ccc(OC)cc3)cc2)nc1
inactive: growth inhibition [1] 29% | inhibition [2] 11% | inhibition [3] -1% | outcome [5] | outcome [6] | outcome [7] | outcome [8]
active: growth inhibition [4] 98%

Cc1c(CNCCCNc2nc3ccccc3[nH]2)sc(C(F)F)c1Br
active: growth inhibition [4] 102%
inactive: growth inhibition [1] 5% | inhibition [2] 9% | inhibition [3] 2% | outcome [5] | outcome [6] | outcome [7] | outcome [8]

CC(CN(C)C)C(=O)Nc1ccc(-c2ccc(-c3nc4ccccc4[nH]3)s2)cc1 (centres undefined)
inactive: inhibition [2] 14% | inhibition [3] 5% | outcome [5] | outcome [6] | outcome [7] | outcome [8]
active: growth inhibition [1] 86% | growth inhibition [4] 100%

COc1cc(C(=O)N2CC[C@@H](CCN3CCC4(CC3)CN(S(C)(=O)=O)c3ccccc34)C[C@H]2Cc2ccc(Cl)c(Cl)c2)cc(OC)c1OC
inactive: inhibition [2] 29% | inhibition [3] 4% | outcome [5] | outcome [6] | outcome [7] | outcome [8]
active: growth inhibition [1] 99% | growth inhibition [4] 101%

COc1cc2nccc(Nc3ccc(OCc4ccccc4)cc3)c2cc1OC
active: growth inhibition [1] 99% | growth inhibition [4] 101%
inactive: inhibition [2] 35% | inhibition [3] 1% | outcome [5] | outcome [6] | outcome [7] | outcome [8]

O=C(Cc1cnc[nH]1)Nc1cccc(-c2ccc(-c3nc4ccc(C(F)(F)F)cc4[nH]3)s2)c1
inactive: inhibition [2] 5% | inhibition [3] 3% | outcome [5] | outcome [6] | outcome [7] | outcome [8]
active: growth inhibition [1] 99% | growth inhibition [4] 101%

O=C(NCCCCN1CC=C(c2ccc3c(c2OCc2ccccc2)CCCC3)CC1)c1ccc(-c2ccc(C(F)(F)F)cc2)cc1
inactive: inhibition [2] 19% | inhibition [3] -5% | outcome [5] | outcome [6] | outcome [7] | outcome [8]
active: growth inhibition [1] 82% | growth inhibition [4] 97%

CC(=O)Nc1nnc(SCc2c(C)cc(C(C)(C)C)cc2C)s1
active: growth inhibition [1] 91% | growth inhibition [4] 98%
inactive: inhibition [2] 3% | inhibition [3] -4% | outcome [5] | outcome [6] | outcome [7] | outcome [8]

CC1CCC(NCc2c(O)ccc3ccccc23)CC1 (centres undefined)
inactive: inhibition [2] 13% | inhibition [3] -1% | outcome [5] | outcome [6] | outcome [7] | outcome [8]
active: growth inhibition [1] 77% | growth inhibition [4] 95%

O=C(NC1CC1)c1ccc(N2CCOc3ccc(Cl)cc32)s1
inactive: inhibition [2] 8% | inhibition [3] 5% | outcome [5] | outcome [6] | outcome [7] | outcome [8]
active: growth inhibition [1] 73% | growth inhibition [4] 94%

O=C1c2ccccc2-n2c1nc1ccccc1c2=O
inactive: inhibition [2] 9% | inhibition [3] 4% | outcome [5] | outcome [6] | outcome [7] | outcome [8]
active: growth inhibition [1] 80% | growth inhibition [4] 93%

C[C@@H](Oc1cc(-n2cnc3ccc(NC(=O)NC(C)(C)C)cc32)sc1C(N)=O)c1ccccc1Cl
active: growth inhibition [1] 97% | growth inhibition [4] 95%
inactive: inhibition [2] 28% | inhibition [3] 1% | outcome [5] | outcome [6] | outcome [7] | outcome [8]

Cc1ccc(-c2cc(C(=O)Nc3ccc(S(=O)(=O)N(C)Cc4ccccc4)cc3)[nH]n2)c(O)c1
inactive: inhibition [2] 34% | inhibition [3] -1% | outcome [5] | outcome [6] | outcome [7] | outcome [8]
active: growth inhibition [1] 67% | growth inhibition [4] 99%

COc1ccc(-c2csc(N(CCCN(C)C)C(=O)c3cc4c(C)nn(-c5ccccc5)c4s3)n2)cc1
active: inhibition [2] 100% | growth inhibition [4] 102%
inactive: growth inhibition [1] 16% | inhibition [3] -2% | outcome [5] | outcome [6] | outcome [7] | outcome [8]

Clc1ccc2c(NN=Cc3ccccc3)ccnc2c1
active: growth inhibition [1] 94% | growth inhibition [4] 100%
inactive: inhibition [2] -6% | inhibition [3] -3% | outcome [5] | outcome [6] | outcome [7] | outcome [8]

O=C(NCCCCN1CCC(C(c2ccccc2)c2ccccc2)CC1)c1ccc(NC(=O)c2ccc(Cl)cc2)cc1
active: growth inhibition [4] 100%
inactive: growth inhibition [1] 47% | inhibition [2] 12% | inhibition [3] -2% | outcome [5] | outcome [6] | outcome [7] | outcome [8]

N#Cc1ccc2c(c1)CN(CCC1CCC(NC(=O)c3cc4cnccc4[nH]3)CC1)CC2 (centres undefined)
active: growth inhibition [4] 97%
inactive: growth inhibition [1] 28% | inhibition [2] 13% | inhibition [3] -2% | outcome [5] | outcome [6] | outcome [7] | outcome [8]

Clc1ccc2c(NCCCCCCCCNc3ccnc4cc(Cl)ccc34)ccnc2c1
inactive: inhibition [2] 2% | inhibition [3] 4% | outcome [5] | outcome [6] | outcome [7] | outcome [8]
active: growth inhibition [1] 96% | growth inhibition [4] 99%

CCC[C@@H]1CCN[C@H]([C@H](O)c2ccnc3ccc(OC)cc23)C1
active: growth inhibition [1] 69% | growth inhibition [4] 99%
inactive: inhibition [2] -3% | inhibition [3] -1% | outcome [5] | outcome [6] | outcome [7] | outcome [8]

CCN(CC)c1ccc(C(=O)Cn2ccc(=N)cc2)cc1
inactive: inhibition [3] 3% | outcome [5] | outcome [6] | outcome [7] | outcome [8]
active: growth inhibition [1] 64% | inhibition [2] 92% | growth inhibition [4] 84%

Fc1cc(Cl)ccc1Nc1ccnc(Nc2ccc3cn[nH]c3c2)n1
active: growth inhibition [1] 56% | growth inhibition [4] 97%
inactive: inhibition [2] 8% | inhibition [3] -3% | outcome [5] | outcome [6] | outcome [7] | outcome [8]

Oc1ccc2nc(NCCCc3ccccc3)nc(NCCCc3ccccc3)c2c1
inactive: inhibition [2] 5% | inhibition [3] -3% | outcome [5] | outcome [6] | outcome [7] | outcome [8]
active: growth inhibition [1] 93% | growth inhibition [4] 101%

Cc1cc(-c2cccc(CNCc3ccccc3)c2)ccc1S(=O)(=O)NCCN1CCCC1
active: growth inhibition [1] 58% | growth inhibition [4] 98%
inactive: inhibition [2] 40% | inhibition [3] 1% | outcome [5] | outcome [6] | outcome [7] | outcome [8]

CC(C)[C@H](NC(=O)c1ccc(O)c(-c2ccc(Cl)c(Cl)c2)c1)C(=O)NCCN1CCCC1
inactive: inhibition [2] 4% | inhibition [3] 4% | outcome [5] | outcome [6] | outcome [7] | outcome [8]
active: growth inhibition [1] 83% | growth inhibition [4] 98%

CCCN1CCN(CCCNC(=O)c2cc3c(-c4ccc(Cl)cc4)nn(C)c3s2)CC1
inactive: growth inhibition [1] 20% | inhibition [2] 46% | inhibition [3] -3% | outcome [5] | outcome [6] | outcome [7] | outcome [8]
active: growth inhibition [4] 88%

CN(C)S(=O)(=O)c1ccc(N2C(=O)[C@@H]3[C@H](C2=O)[C@@]2(c4ccccc4)C(=O)[C@]3(c3ccccc3)C(c3ccccc3)=C2c2ccccc2)cc1
active: growth inhibition [1] 63% | growth inhibition [4] 92%
inactive: inhibition [2] -10% | inhibition [3] 3% | outcome [5] | outcome [6] | outcome [7] | outcome [8]

CC1(C)N=C(N)N=C(N)C1c1ccc(Cl)c(Cl)c1 (centres undefined)
inactive: growth inhibition [1] 0% | inhibition [2] 47% | inhibition [3] -6% | outcome [5] | outcome [6] | outcome [7] | outcome [8]
active: growth inhibition [4] 95%

Cc1ccc(F)c(OCC2CCCN(c3ccc(C(=O)NC4CC4)cn3)C2)c1 (centres undefined)
active: growth inhibition [1] 94% | growth inhibition [4] 96%
inactive: inhibition [2] 3% | inhibition [3] -3% | outcome [5] | outcome [6] | outcome [7] | outcome [8]

COc1cccc2cc(C(=O)N[C@@H](CC(C)C)C(=O)N[C@H](/C=N/N(C)C(=O)OC(C)(C)C)CC(=O)OC(C)(C)C)oc12
inactive: inhibition [2] 5% | inhibition [3] -8% | outcome [5] | outcome [6] | outcome [7] | outcome [8]
active: growth inhibition [1] 67% | growth inhibition [4] 87%

O=C(CCc1ccccc1)NC(c1ccc(Cl)cc1)c1ccc2cccnc2c1O (centres undefined)
active: inhibition [2] 59% | growth inhibition [4] 95%
inactive: growth inhibition [1] 49% | inhibition [3] 2% | outcome [5] | outcome [6] | outcome [7] | outcome [8]

Cc1ccccc1CNc1noc(-c2c(-c3ccccc3)noc2C)n1
inactive: inhibition [2] -4% | inhibition [3] -2% | outcome [5] | outcome [6] | outcome [7] | outcome [8]
active: growth inhibition [1] 70% | growth inhibition [4] 94%

CCCC(C)NC(=O)c1cnn(-c2ccc(C(C)(C)C)cc2)c1OCc1ccc(Br)cc1 (centres undefined)
inactive: inhibition [2] 17% | inhibition [3] 0% | outcome [5] | outcome [6] | outcome [7] | outcome [8]
active: growth inhibition [1] 64% | growth inhibition [4] 84%

O=C(Nc1ccccc1)N(Cc1cccc(-c2ccc(CNCc3ccc4c(c3)OCO4)cc2)c1)C1CCN(Cc2ccccc2)CC1
active: growth inhibition [1] 82% | growth inhibition [4] 102%
inactive: inhibition [2] 27% | inhibition [3] 7% | outcome [5] | outcome [6] | outcome [7] | outcome [8]

O=C(CCc1cnc[nH]1)Nc1cccc(-c2ccc(-c3nc4ccccc4[nH]3)s2)c1
active: growth inhibition [4] 92%
inactive: growth inhibition [1] 37% | inhibition [2] 11% | inhibition [3] 0% | outcome [5] | outcome [6] | outcome [7] | outcome [8]

CN1CCCc2ccc(NC(=O)c3cc(-c4ccc(Cl)cc4)cs3)cc2C1
active: growth inhibition [4] 94%
inactive: growth inhibition [1] 40% | inhibition [2] 35% | inhibition [3] -2% | outcome [5] | outcome [6] | outcome [7] | outcome [8]

C[C@@H](CC1CCCCC1)NCc1cccc(NS(=O)(=O)c2ccc(O)c(-c3ccno3)c2)c1
active: growth inhibition [4] 88%
inactive: growth inhibition [1] 4% | inhibition [2] -2% | inhibition [3] -6% | outcome [5] | outcome [6] | outcome [7] | outcome [8]

C[C@@H]1CN(c2cnn(C/C=C/c3ccc(NC(=O)c4ccc(Cl)cc4)cc3)c(=O)c2Cl)C[C@H](C)N1
inactive: inhibition [2] 25% | inhibition [3] -2% | outcome [5] | outcome [6] | outcome [7] | outcome [8]
active: growth inhibition [1] 82% | growth inhibition [4] 88%
